For nine compounds, Potency results are on record in PubChem BioAssay (Tox21).

Several values for one entry are separate records, joined by “and”; a condition that tells them apart may be missing. Equal values may be shown once. Inconclusive results are not listed. The source holds several records for some structures; these can differ, active in one and inactive in another. Activity calls are given as the source filed them. Unless noted, calls follow the shape of the dose curve; as a rule, active = well fitted curve in the direction sought with a large enough effect in the repeat runs; inconclusive = weak or mixed curves; inactive = no such curve, though single readings can be large; an effect the other way counts as inactive or inconclusive.

Assay [1] in a line: qHTS assay to identify small molecule antagonists of the thyroid receptor (TR) signaling pathway (AID 743065). Also: nearly all actives have a fitted effect of over 55% in size. Also: potency is read from the fitted curve at half-maximal effect. The essentials:
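GH3.TRE-Luc rat pituitary cells (two TREs driving luciferase) were dosed with compound, then stimulated with 1 nM T3 (final) for 23.5 h at 37 C. ONE-Glo luminescence was the read-out, with CellTiter-Fluor fluorescence as the cytotoxicity counter-screen.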
(Quantitative high-throughput screening tests each substance at several concentrations.)

In assay [2] the test system is thyroid hormone receptor (rat, GH3 cells). Briefly: qHTS assay to identify small molecule agonists of the thyroid receptor (TR) signaling pathway (AID 743066; calls by dose curve).
Assay [3] concerns the target Estrogen receptor (Homo sapiens) (UniProt P03372). The experiment in a line: qHTS assay to identify small molecule antagonists of the estrogen receptor alpha (ER-alpha) signaling pathway (AID 743069; active = well fitted curve in the direction sought with a large enough effect in the signal ratio in the repeat runs, not every such curve was filed as active; the % refers to the signal ratio). The procedure, abridged:
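Reporter cells (ER-alpha-bla, HEK293 background) are conditioned overnight in stripped-serum medium (2% charcoal-stripped FBS). Compound and 17beta-estradiol exposure runs 18 hr at 37C, 5% CO2.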

A short description of assay [4]: qHTS assay to identify small molecule antagonists of the estrogen receptor alpha (ER-alpha) signaling pathway - cell viability counter screen (AID 743074; calls by dose curve;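 also: HEK293 cells carrying ER-alpha-UAS-bla reporter stimulated with 17beta-estradiol; nearly all actives have a fitted effect of over 45% in size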).
The target in assay [5] is Estrogen receptor (Homo sapiens) (UniProt P03372). The experiment in a line: qHTS assay to identify small molecule agonists of the estrogen receptor alpha (ER-alpha) signaling pathway (AID 743075; calls by dose curve;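 also: HEK293 GripTite cells with ER-alpha and UAS-driven beta-lactamase reporter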).
Assay [6] shares this target. Briefly: qHTS assay to identify small molecule agonists of the estrogen receptor alpha (ER-alpha) signaling pathway using the BG1 cell line (AID 743079). Also: nearly all actives have a fitted effect of over 20% in size. Also: potency is read from the fitted curve at half-maximal effect. To be noted: BG1Luc4E2 cells, ERE-luciferase agonist, 22 h; activation: at 70.3 µM (top of the series) unless noted.
A short description of assay [7]: qHTS assay to identify small molecule antagonists of the estrogen receptor alpha (ER-alpha) signaling pathway using the BG1 cell line (AID 743080; calls by dose curve;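 also: BG1 cells stimulated with 17beta-estradiol alongside compound; nearly all actives have a fitted effect of over 25% in size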). The essentials: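 BG1Luc4E2, endogenous ER-alpha, 4xERE-luc; 5 d charcoal-stripped FBS, phenol red free; 24 h plating; cpd + 17beta-estradiol 21.5 h, 37 C/5% CO2; CellTiter-Fluor viability 30 min, then ONE-Glo luciferase 30 min RT.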

Assay [8] is described as follows: qHTS assay to identify small molecule antagonists of the estrogen receptor alpha (ER-alpha) signaling pathway using the BG1 cell line - cell viability counter screen (AID 743081).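 Also: compound given together with 17beta-estradiol as the ER stimulus; nearly all actives have a fitted effect of over 45% in size.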
For the next assay, the target named is Aromatase (Homo sapiens) (UniProt P11511). Briefly: qHTS assay to identify aromatase inhibitors (AID 743083). Also: nearly all actives have a fitted effect of over 55% in size.
Assay [9] in a line: qHTS assay to identify aromatase inhibitors - cell viability counter screen (AID 743084).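 Also: cells stimulated with testosterone during compound exposure; nearly all actives have a fitted effect of over 55% in size.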
Assay [10] deals with Aryl hydrocarbon receptor (Homo sapiens) (UniProt P35869). Briefly: qHTS assay to identify small molecule that activate the aryl hydrocarbon receptor (AhR) signaling pathway (AID 743085). Also: nearly all actives have a fitted effect of over 15% in size. Also: potency is read from the fitted curve at half-maximal effect.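 As to activation: HG2L7.5c1 human HepG2 liver cells with stably integrated DRE-driven firefly reporter.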 The essentials: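 HepG2 cells (HG2L7.5c1) stably carrying a firefly luciferase reporter driven by 20 dioxin responsive elements were exposed to compound for 24 h at 37C after a 5 h settling period; luminescence rise (ONE-Glo) indicated activation.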

A short description of assay [11]: qHTS assay to identify small molecule that activate the aryl hydrocarbon receptor (AhR) signaling pathway - cell viability counter screen (AID 743086).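 Also: HepG2 liver cells carrying the AhR DRE luciferase reporter; nearly all actives have a fitted effect of over 45% in size.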 The procedure, abridged:
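HepG2-AhR-luc (HG2L7.5c1) cells, 4000/well, treated 24 h at 37 C with compound; viability measured as CellTiter-Fluor fluorescence after 30 min in the same wells as the luciferase read.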

A short description of assay [12]: qHTS assay to identify small molecule antagonists of the peroxisome proliferator-activated receptor gamma (PPARg) signaling pathway - cell viability counter screen (AID 743194). Also: nearly all actives have a fitted effect of over 55% in size. To be noted: Potency: co-treated with 50 nM rosiglitazone unless noted. The essentials:
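Cytotoxicity counter screen in PPARg-bla HEK293H cells, same wells as reporter assay. Compounds plus 50 nM rosiglitazone (final) for 17 h at 37 C, then viability read by CellTiter-Glo luminescence.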

Assay [13] can be described thus: qHTS assay for small molecule agonists of the antioxidant response element (ARE) signaling pathway (AID 743202; active = well fitted activation curve with a large enough effect in the signal ratio in the repeat runs, not every such curve was filed as active; the % refers to the signal ratio). The essentials:
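Agonist mode reporter screen: HepG2 cells with ARE-controlled beta-lactamase are incubated with test compounds for 16 h at 37 C, and beta-lactamase activity is measured as fluorescence of cleaved B/G FRET substrate.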

Assay [14] can be described thus: qHTS assay for small molecule agonists of the antioxidant response element (ARE) signaling pathway - cell viability counter screen (AID 743203; calls by dose curve; also: nearly all actives have a fitted effect of over 55% in size). The essentials:
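CellSensor ARE-bla HepG2 cells, 2,000 per well, rested 5 hrs at 37C/5% CO2, then exposed to compound in DMSO for 16 hrs; viability read as CellTiter-Glo luminescence after 30 min at room temperature, in the reporter wells.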

Assay [15] can be described thus: qHTS assay for small molecule activators of the heat shock response signaling pathway - cell viability counter screen (AID 743209). Also: nearly all actives have a fitted effect of over 50% in size. The essentials: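 CellSensor HSE-bla HeLa cells, plated overnight at 37 C/5% CO2, were exposed to compounds in DMSO for 5 h at 37 C. Viability was then read in the same wells by CellTiter-Glo luminescence after 30 min at room temperature.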

Assay [16] is described as follows: qHTS assay for small molecule activators of the heat shock response signaling pathway (AID 743210; active = well fitted activation curve with a large enough effect in the signal ratio in the repeat runs, with a control signal flat, not every such curve was filed as active; the % refers to the signal ratio;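 also: HeLa cells with beta-lactamase reporter driven by heat shock elements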). The procedure, abridged: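 Quantitative high-throughput format using an engineered HeLa line in which heat shock response elements drive beta-lactamase; after 5 h with compound, cells received a B/G FRET substrate and fluorescence was read.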
Assay [17] can be described thus: qHTS assay to identify small molecule agonists of the peroxisome proliferator-activated receptor delta (PPARd) signaling pathway - cell viability counter screen (AID 743211). Also: nearly all actives have a fitted effect of over 55% in size. The essentials:
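PPARd-bla HEK293H cells (UAS-beta-lactamase reporter) were treated with compounds for 17 h at 37 C. Viability was then read in the same wells by CellTiter-Glo luminescence after 30 min at room temperature.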

For assay [18], the target named is Peroxisome proliferator-activated receptor gamma (Homo sapiens) (UniProt P37231). Briefly: qHTS assay to identify small molecule agonists of the peroxisome proliferator-activated receptor gamma (PPARg) signaling pathway (AID 743094; active = well fitted activation curve with a large enough effect in the signal ratio in the repeat runs, not every such curve was filed as active; the % refers to the signal ratio). The procedure, abridged:
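GeneBLAzer PPARg UAS-bla HEK293H cells carrying a stably integrated beta-lactamase reporter were pre-incubated 5 h at 37C, then exposed to compounds in DMSO for 17 h at 37C; LiveBLAzer B/G FRET substrate was added for 1 h at room temperature and fluorescence read.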

Assay [19] has the same target. The experiment in a line: qHTS assay to identify small molecule antagonists of the peroxisome proliferator-activated receptor gamma (PPARg) signaling pathway (AID 743191; calls by dose curve; also: nearly all actives have a fitted effect of over 30% in size). The procedure, abridged:
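GeneBLAzer PPARg UAS-bla HEK293H cells, 5 h post-plating, exposed to compounds 17 h at 37C. LiveBLAzer B/G FRET substrate added for 1 h at room temperature; beta-lactamase reporter read by fluorescence intensity.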

Chain of Estrogen receptor (Homo sapiens) (P03372 whole entry, looked up): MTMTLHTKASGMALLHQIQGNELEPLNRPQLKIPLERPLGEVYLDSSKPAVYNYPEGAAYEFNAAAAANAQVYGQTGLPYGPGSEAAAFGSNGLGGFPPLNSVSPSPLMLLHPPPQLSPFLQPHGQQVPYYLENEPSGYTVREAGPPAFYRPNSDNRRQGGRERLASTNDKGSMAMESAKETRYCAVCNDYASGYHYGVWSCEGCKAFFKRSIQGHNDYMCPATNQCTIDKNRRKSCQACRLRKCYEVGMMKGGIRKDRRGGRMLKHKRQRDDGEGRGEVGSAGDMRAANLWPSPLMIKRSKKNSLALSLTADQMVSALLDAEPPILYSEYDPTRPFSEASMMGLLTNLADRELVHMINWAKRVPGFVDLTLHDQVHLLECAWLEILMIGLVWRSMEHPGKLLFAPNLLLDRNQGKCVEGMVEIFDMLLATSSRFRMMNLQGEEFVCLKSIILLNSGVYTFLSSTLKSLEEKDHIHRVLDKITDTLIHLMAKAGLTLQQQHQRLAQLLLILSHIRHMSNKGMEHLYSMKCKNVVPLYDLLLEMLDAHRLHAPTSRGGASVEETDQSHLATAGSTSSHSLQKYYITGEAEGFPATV
Chain of Aryl hydrocarbon receptor (Homo sapiens) (P35869 whole entry, looked up): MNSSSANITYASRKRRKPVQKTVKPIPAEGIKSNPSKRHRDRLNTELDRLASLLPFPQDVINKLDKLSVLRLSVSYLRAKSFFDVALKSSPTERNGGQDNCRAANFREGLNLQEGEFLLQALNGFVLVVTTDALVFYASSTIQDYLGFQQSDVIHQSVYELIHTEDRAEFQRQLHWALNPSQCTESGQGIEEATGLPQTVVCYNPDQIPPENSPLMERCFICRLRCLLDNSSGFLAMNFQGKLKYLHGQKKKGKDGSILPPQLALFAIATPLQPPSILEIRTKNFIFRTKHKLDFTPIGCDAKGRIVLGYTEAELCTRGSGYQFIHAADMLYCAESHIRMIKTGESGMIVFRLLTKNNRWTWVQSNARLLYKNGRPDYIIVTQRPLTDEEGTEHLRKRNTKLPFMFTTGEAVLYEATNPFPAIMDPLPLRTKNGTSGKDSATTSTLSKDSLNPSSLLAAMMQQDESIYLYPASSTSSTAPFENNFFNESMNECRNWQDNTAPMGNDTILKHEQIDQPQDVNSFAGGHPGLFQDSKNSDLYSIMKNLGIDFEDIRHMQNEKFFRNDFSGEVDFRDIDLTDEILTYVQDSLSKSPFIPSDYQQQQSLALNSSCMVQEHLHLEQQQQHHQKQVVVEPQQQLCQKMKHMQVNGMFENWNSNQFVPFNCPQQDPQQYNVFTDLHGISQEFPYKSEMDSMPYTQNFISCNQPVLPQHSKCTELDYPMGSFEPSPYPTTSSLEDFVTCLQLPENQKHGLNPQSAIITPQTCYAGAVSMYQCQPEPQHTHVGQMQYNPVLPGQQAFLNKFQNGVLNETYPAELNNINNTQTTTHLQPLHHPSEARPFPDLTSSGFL
Chain of Peroxisome proliferator-activated receptor gamma (Homo sapiens) (P37231 whole entry, looked up): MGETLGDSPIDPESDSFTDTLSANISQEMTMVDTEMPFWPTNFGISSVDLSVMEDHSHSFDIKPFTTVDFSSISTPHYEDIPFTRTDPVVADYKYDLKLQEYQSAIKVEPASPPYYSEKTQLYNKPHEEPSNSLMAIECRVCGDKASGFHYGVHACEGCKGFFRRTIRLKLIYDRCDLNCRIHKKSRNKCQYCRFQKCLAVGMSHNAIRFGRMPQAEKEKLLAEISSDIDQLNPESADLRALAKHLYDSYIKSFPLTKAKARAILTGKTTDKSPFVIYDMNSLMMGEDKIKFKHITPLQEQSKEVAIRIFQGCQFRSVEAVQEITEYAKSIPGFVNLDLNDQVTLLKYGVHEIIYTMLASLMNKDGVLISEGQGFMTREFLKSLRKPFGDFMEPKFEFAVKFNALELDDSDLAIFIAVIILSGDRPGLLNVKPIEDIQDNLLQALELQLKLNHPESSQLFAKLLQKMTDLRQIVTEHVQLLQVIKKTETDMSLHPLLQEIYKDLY
Chain of Aromatase (Homo sapiens) (P11511 whole entry, looked up): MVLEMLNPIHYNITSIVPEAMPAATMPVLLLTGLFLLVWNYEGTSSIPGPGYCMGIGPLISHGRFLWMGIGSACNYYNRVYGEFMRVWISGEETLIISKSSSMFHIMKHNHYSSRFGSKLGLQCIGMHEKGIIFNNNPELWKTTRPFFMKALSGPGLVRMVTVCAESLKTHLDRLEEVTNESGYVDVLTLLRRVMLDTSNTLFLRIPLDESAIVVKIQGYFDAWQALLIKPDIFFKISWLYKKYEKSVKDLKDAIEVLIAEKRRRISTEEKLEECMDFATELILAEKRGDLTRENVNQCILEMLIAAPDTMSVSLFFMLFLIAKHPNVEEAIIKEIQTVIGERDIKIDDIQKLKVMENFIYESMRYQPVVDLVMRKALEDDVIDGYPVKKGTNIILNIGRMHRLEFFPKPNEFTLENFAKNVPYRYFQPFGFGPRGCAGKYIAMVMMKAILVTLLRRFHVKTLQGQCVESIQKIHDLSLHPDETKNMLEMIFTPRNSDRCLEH

On to `CCc1cccc(CC)c1N`, for which the Potency entry in [1], in assay [2], in [3], in [4], in assay [5] and in [6] was “inactive” throughout. Further, the Potency result (in [7]; in assay [8]; with Aromatase (Homo sapiens); in assay [9]; in assay [10]; in [11]) was “inactive” in each case. Further, the Potency entry in assay [12], in [13], in assay [14], in [15], in [16] and in [17] was “inactive” in each case.
For `Cc1ccc(C)c(S(=O)(=O)O)c1`, the Potency result (in [1]; in assay [2]; in [4]; in assay [8]; with Aromatase (Homo sapiens); in assay [9]) was “inactive” throughout. The Potency entry in assay [10], in assay [11], in assay [18], in assay [12], in [14] and in assay [16] was “inactive” each time. Further, in [17], the Potency entry was “inactive”.
As to `NC(=O)c1ncn([C@@H]2O[C@H](CO)[C@@H](O)[C@H]2O)n1`, in assay [1], the Potency was 13.3 µM (active) and 28.8 µM (active). Moreover, the Potency entry (in [2]; in assay [4]; in [8]; with Aromatase (Homo sapiens); in [9]; in [10]) was “inactive” each time. Besides, the Potency entry in [11], in assay [18], in [19], in [12], in [13] and in assay [14] was “inactive” throughout. In addition, the Potency result in assay [15], in [16] and in [17] was “inactive” in each case.
For the compound `Cc1ccc([N+](=O)[O-])cc1N`, the Potency result in [1], in assay [2], in [3], in assay [5], in [6] and in assay [7] was “inactive” in each case. The Potency entry (in assay [8]; with Aromatase (Homo sapiens); in assay [9]; in [11]; in assay [18]; in assay [19]) was “inactive” in each case. Besides, the Potency entry in assay [12], in assay [13], in assay [14], in [16] and in assay [17] was “inactive” throughout. Besides, the Potency in assay [10] was 61 µM (active).
`CC(=O)c1nccs1`: the Potency result in [1], in assay [2], in assay [3], in assay [4], in [5] and in assay [7] was “inactive” in each case. Also, the Potency entry (in [8]; in the assay with Aromatase (Homo sapiens); in assay [9]; in [11]; in [18]; in [19]) was “inactive” in each case. In addition, the Potency entry in assay [12], in [13], in assay [14], in assay [15], in assay [16] and in [17] was “inactive” in each case. For the same compound, the Potency result in [6] is “inactive and 48.6 µM (active)”.
Consider `CCCCCCCCCCCCCC(=O)O`, for which the Potency result in assay [1], in assay [2], in assay [3], in assay [5], in assay [6] and in [7] was “inactive” throughout. Moreover, the Potency entry (in [8]; with Aromatase (Homo sapiens); in assay [9]; in assay [10]; in assay [11]; in assay [18]) was “inactive” in each case. In addition, the Potency result in assay [12], in assay [14], in assay [15] and in assay [17] was “inactive” in each case.
Consider `CCCOCC(C)O` (configuration not stated), for which the Potency entry (in assay [1]; in [2]; in assay [4]; in assay [8]; with Aromatase (Homo sapiens); in assay [9]) was “inactive” throughout. Also, the Potency result in assay [10], in assay [11], in [18], in assay [19], in assay [12] and in assay [14] was “inactive” each time. Moreover, the Potency result in [15] and in [16] was “inactive” each time.
Turning to `Clc1cccc(Cl)c1NC1=NCCN1`, the Potency result (in assay [1]; in [2]; in assay [4]; in assay [8]; in the assay with Aromatase (Homo sapiens); in [9]) was “inactive” each time. In addition, the Potency entry in [10], in assay [11], in assay [12], in assay [13], in [14] and in [15] was “inactive” in each case. Besides, the Potency result in assay [16] and in assay [17] was “inactive” in each case.
As to `C[n+]1ccn(CCO)c1`, the Potency entry (in assay [1]; in assay [2]; in [4]; in assay [7]; in assay [8]; with Aromatase (Homo sapiens)) was “inactive” each time. The Potency result in assay [9], in [10], in assay [11], in assay [18], in [19] and in assay [12] was “inactive” throughout. In addition, the Potency entry in [13] and in [14] was “inactive” in each case.
